# In the supplement of paper PMC6555819:
# Experiments:
# Experiment in all cases: PBM binding z-score (relative to random genomic background probes); higher = stronger binding; sequences stand for … in GC…GCGATTGACAGCGTAGAATGAAGG
# [1] = tested on: RARb homodimer (NR concentration 270 nM)
# In short: (§1)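 Regression normalization was applied to scanned fluorescence from custom Agilent 4×180K protein-binding microarrays. Before scanning, arrays were incubated 1 h with ligand-free nuclear receptor dimers, and binding was detected with antibodies against each partner (one per run). Binding z-scores use the random background probes as reference.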
# [2] = tested on: RARg:RXRa (NR concentration 270 nM, RXRa partner concentration 90 nM)
# In short: as §1
# [3] = tested on: RARg homodimer (NR concentration 270 nM)
# In short: as §1
# [4] = tested on: RXRa DBDmut IVT, anti-RXR (DBD mutation: RXRa K156A/R161A, NR concentration 90 nM)
# In short: as §1
# [5] = tested on: RXRa homodimer (NR concentration 180 nM)
# In short: as §1
# [6] = tested on: THRa:RXRa (NR concentration 90 nM, RXRa partner concentration 90 nM)
# In short: as §1
# [7] = tested on: THRa homodimer (NR concentration 90 nM)
# In short: as §1
# [8] = tested on: VDR homodimer (NR concentration 270 nM)
# In short: as §1
Sequence,PBM binding z-score [1],PBM binding z-score [2],PBM binding z-score [3],PBM binding z-score [4],PBM binding z-score [5],PBM binding z-score [6],PBM binding z-score [7],PBM binding z-score [8]
TAGCCTAGGTCATGCGGGCCAGTATCGTGTCGGC,2.77,4.03,4.3,0.371,3.1,2.88,1.17,0.528
TAGCCTAGGTCATGGGCCAGTATCCCACGCGAAC,2.76,4,4.2,-0.01,3.19,3.18,1.65,0.301
ACTAGCAGGCCAAGTTTGGGTCGCTCAAACAAAG,0.422,0.182,-0.0192,-0.368,-0.399,0.704,-0.599,-0.503
CTCCAAAGGTCGTGCTCAGGTGAGTATACCAAAC,2.74,5.41,4,2.23,5.01,4.15,1.09,0.905
TTTCGGAGGACACGAAAGGTCAGAGCTCGACATC,4.68,4.88,5.29,0.16,4.66,3.85,1.39,1.04
TAGCCTAGGTCACTGGGCCAGTATAGTACGCATC,3.06,3.92,4.68,0.296,2.8,2.92,0.878,0.192
TCTTGTAGATCAGCAGGTTAAGAACGCTGGCCAA,-0.0185,-0.0606,-0.396,0.288,0.146,-0.0457,-0.571,-0.247
ATCGAAAGGTCGTGAGGTGAGTGTACAGAAAGGC,3.06,4.52,4.11,1.26,5.06,3.48,1.71,1.41
CGAAGTAGGTCAAGGACAGTGAATCTCCGCACGC,3.17,3.94,4.66,1.45,2.92,3.07,1.51,0.462
TTACCAAGGTGAGCTGAGATCGTTGATCCAACTC,-0.439,-0.0165,0.151,-1.09,-0.0334,1.1,-0.431,-0.976
TCTTGTAGATCAAGCAGGTTAATAAAGCCTGAGT,-0.223,-0.313,-0.28,0.435,0.2,0.0183,-0.531,0.0475
TCTCGGAGTACACGAAGGTCAGAGCTTTCCAGAG,3.09,2.44,2.29,1.01,1.77,1.58,-0.377,2.03
GCTGCTAGGTCCACTGATGGTCAGCTAAAGCTCG,0.602,-0.251,-0.0766,0.741,-0.741,-0.256,-0.767,-0.434
TCATATAGGTAATACAGGTGAAAGGCGGCATCTA,0.722,0.622,0.526,1.84,1.32,0.852,0.543,0.774
GATATAGGGTCAAGGCCAGAGTACGCGTATTGAT,3.71,5.6,5.13,2.83,5.81,3.96,2.03,2.59
CTACCAAGGTGAACAAGGGCGTTGATTACTATTC,1.26,1,0.99,0.764,0.725,2.13,0.707,0.903
TAGCCTAGGTCAGATCGGGCCAGAATACGCTATA,1.78,2.58,2.95,-0.569,1.29,4.06,-0.133,-0.288
TGAATGAGGTGATAAGATCAGGGAACGTTGCAAA,-0.0418,0.599,0.324,-0.998,0.631,1.43,0.185,-0.465
TCTTCTAGATCAATAGAGGTTAAGAAAGTGCGCT,1.17,1.06,0.808,0.902,1.4,1.96,-0.514,0.255
TCTGCTAGGTAAACGATGGTCAGCTAATCTGCTA,-0.48,-0.193,-0.441,-0.148,0.132,-0.11,-1.01,-0.963
TCTAGTTGGTCACGGAGGTCATACACGACGGGTA,4.18,4.45,4.21,1.16,4.65,3.5,2.17,3.53
GATACAGGGTCAGCTAGAGGCCAGTGTATGGAAA,3.64,6.8,5.06,1.51,4.25,2.98,0.265,0.727
CCGACTGGGCCAGAAAGGTTACCATACCATCCGG,1.97,1.28,0.921,-0.772,1.58,1.04,-0.354,0.0109
AGTCAAAGTTCATCTAGGTAACGCAAGATATGCT,3.95,5.4,6.01,4.76,4.57,3.08,0.274,5.06
CCTACTGGGCCTCGAAAGGTCATTGATTCAGTGA,4.35,4.09,3.27,0.125,4.83,3.14,0.721,1.43
CGAACTAGGTCATCCAGGACAGTAAATACATTGA,2.98,4.05,4.72,2.51,2.89,3.58,2.2,2.45
CCTACTGGGCCAAAGGTCATTTATTCCAATGCTC,4.42,5.3,4.03,1.55,6.1,3.27,0.735,3.04
ATATGTAGGTTATCGGGTCATTAAGTTTGCGCAT,3.05,3.13,2.3,1.7,3.23,3.25,2.55,4.46
